An excerpt weighted towards active compounds, which were near 1.1% of everything screened.
OPRM1-OPRD1 inv – mu-delta opioid heterodimer inverse agonism; cell-based MOR-DOR heterodimer luminescence; inhibition, % at 9.3 µM; 340,000 compounds, 0.21% hits; in the data active = inhibition above about 22%, passing the limit was not always enough;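 note: 0% = cells with DMSO and 100% = wells without cells with DMSO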
HTR5A inv ag – inverse agonist of human HTR5A in OPRM1-OPRD1 counter-screen; P47898; HTR5A cell line, luminescence, inverse agonism; inhibition, % at 9.3 µM; 340,000 compounds, 0.083% hits; AID 504634; in the data active = inhibition mostly above about 23%, no sharp cut-off; inactive = mostly below about 18%;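 note: 0% = cells with DMSO and 100% = no-cell wells with DMSO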
Target sequence (P47898 whole entry, looked up): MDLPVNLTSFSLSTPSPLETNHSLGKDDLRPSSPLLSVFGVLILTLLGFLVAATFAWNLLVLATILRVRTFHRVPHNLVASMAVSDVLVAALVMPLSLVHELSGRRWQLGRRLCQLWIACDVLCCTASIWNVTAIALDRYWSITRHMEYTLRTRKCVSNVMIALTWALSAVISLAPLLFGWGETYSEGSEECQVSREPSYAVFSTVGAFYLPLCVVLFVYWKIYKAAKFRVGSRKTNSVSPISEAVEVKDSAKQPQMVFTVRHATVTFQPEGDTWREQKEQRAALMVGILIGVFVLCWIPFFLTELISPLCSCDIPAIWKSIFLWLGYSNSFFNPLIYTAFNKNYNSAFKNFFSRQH
MOR-DOR ag – agonists of human mu-delta opioid receptor heterodimerization; AID 504326; 340,000 compounds, 0.3% hits; cells, OPRM1-OPRD1 heterodimerization, luminescence; activation, % at 9.3 µM; in the data active = activation above about 18%;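 note: 0% = vehicle-treated cells and 100% = reference agonist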
HTR5A ag – HTR5A agonism, opioid heterodimer counter-screen; 340,000 compounds, 0.61% hits; activation, % at 9.3 µM; AID 504692; HTR5A agonist assay, luminescence, cell-based; P47898; in the data active = activation mostly above about 9.5%, no sharp cut-off; inactive = mostly below about 7.6%;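 note: 0% = cells with vehicle only and 100% = reference agonist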
MOR-DOR inv conf – OPRM1-OPRD1 heterodimer inverse agonism, confirmation | shares compounds with OPRM1-OPRD1 inv | AID 504900 | 580 compounds, 20% hits | cells expressing OPRM1/OPRD1 heterodimer, luminescence | inhibition, % at 9.3 µM; in the data active = inhibition above about 32%;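 note: 0% = cells with DMSO and 100% = wells lacking cells with DMSO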
HTR5A inv ctr2 – HTR5A inverse agonism, opioid heterodimer counter-screen; shares compounds with OPRM1-OPRD1 inv; HTR5A-expressing cells, luminescence; inhibition, % at 9.3 µM; 580 tested, under 10 active; call rule not given here;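 note: 0% = cells with DMSO and 100% = no-cell wells with DMSO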
An asterisk follows results filed as active; i = inactive; x = not tested or not shown.

SMILES | OPRM1-OPRD1 inv | HTR5A inv ag | MOR-DOR ag | HTR5A ag | MOR-DOR inv conf | HTR5A inv ctr2
CC(C)CC1Nc2ncnc(N3CCN(c4ccccc4)CC3)c2N(Cc2ccccc2)C1=O (stereo not given) | -1 | -3 | 0 | 1 | x | x
COc1ccc(C(=O)CNc2ccc(C)cc2C)cc1 | 32* | -9 | -7 | 3 | 70* | 2
Cc1ccc2c(c1)C(=O)C(=O)N2c1ccc(Cl)cc1 | 58* | 24 | -10 | 1 | 14 | -3
c1ccc(C2OC3c4cccc5cccc(c45)C3N2c2ccccc2)cc1 (stereo not given) | 38* | 9 | -8 | -4 | -41 | -2
O=C(CCC(=O)OCC(=O)c1cccc([N+](=O)[O-])c1)Nc1ccccc1Cl | 77* | 26 | -17 | -12 | -56 | 1
CC(=O)/C=C1/C(=O)Nc2ccccc21 | 74* | 5 | -14 | -2 | 71* | 2
Cc1ccc(-c2cc(C(=O)Nc3cc(C)ccc3C)[nH]n2)c(O)c1 | -9 | 19 | 1 | 4 | x | x
O=C(NC(=S)Nc1ccccc1O)c1cccnc1 | 35* | 10 | -7 | -3 | 23 | -9
O=C(COC(=O)C1CCC1)NCCc1ccc(Cl)cc1Cl | 9 | 2 | -2 | -3 | x | x
CC(=O)c1ccc(NC(=O)CN2CCOCC2)cc1 | 5 | 5 | -1 | -1 | x | x
NC(=S)c1cc2ccc(O)cc2oc1=O | 31* | -1 | -5 | -5 | 11 | 1
O=C(NNc1ccccc1)c1ccc(Cl)c(Cl)c1 | 40* | 8 | -9 | -2 | 54* | 14
CC/C(C)=N\N=C\c1c(O)n(CC)c2cc(C3=NNC(=O)CC3)ccc12 | 31* | 21 | -7 | -5 | 50* | 15
CCN(CC(=O)Nc1c(F)cccc1F)C(=O)/C=C/c1ccc(Br)s1 | 22 | 11 | -4 | -4 | x | x
CCc1nnc(N2CCN(c3ncnc4c3oc3ccccc34)CC2)s1 | 19 | -11 | -3 | 4 | x | x
COc1cccc(C(=O)OCC(=O)c2ccc(S(=O)(=O)N3CCCCC3)cc2)c1OC | 30* | 8 | -5 | -3 | -31 | 7
NN(Cc1ccccc1)C(=S)Nc1ccc(Cl)c(Cl)c1 | -23 | -38 | 4 | 14 | x | x
Cc1cc(C)c2nc(Nc3nc(-c4ccccc4)cc(=O)[nH]3)nc(C)c2c1 | -2 | 13 | 0 | -3 | x | x
C(=N/Nc1nc(-c2ccccc2)cc(-c2ccccc2)n1)/c1cccnc1 | -15 | 14 | 3 | 4 | x | x
O=C(C1=C(Nc2ccccc2)c2ccccc2S(=O)(=O)N1)c1ccccc1 | 32* | 7 | -6 | -3 | 19 | 14
Cc1ccc(NC(=O)c2ncn(CC(=O)NCC(C)c3ccccc3)n2)cc1C (stereo not given) | 11 | -2 | -2 | 1 | x | x
CCC(C)c1ccc(O)c(NC(=S)NC(=O)c2cccnc2)c1 (stereo not given) | 47* | 19 | -9 | -7 | i | -3
O=C(NNC(=S)NC(=O)C12CC3CC(CC(C3)C1)C2)c1ccncc1 | 42* | 6 | -7 | -7 | 14 | -5
CC(=O)Nc1ccc(NC(=O)CCC(=O)OCC(=O)c2cccc([N+](=O)[O-])c2)cc1 | 71* | 30 | -11 | -12 | -12 | -18
O=C(CCCOc1ccccc1)Nc1cccc(S(=O)(=O)N2CCCCCC2)c1 | -7 | -14 | 2 | 5 | x | x
SMILES | OPRM1-OPRD1 inv | HTR5A inv ag | MOR-DOR ag | HTR5A ag | MOR-DOR inv conf | HTR5A inv ctr2
COc1ccc(CNC(=O)c2oc3ccc(S(=O)(=O)N4CCOCC4)cc3c2C)cc1 | -6 | 8 | 1 | -3 | x | x
Cc1c(C(=O)NC(=S)Nc2cccnc2)cccc1[N+](=O)[O-] | 35* | 31 | -7 | 0 | -201 | -39
COc1ccc2[nH]c3c(c2c1)CCNC3=O | 18 | -8 | -3 | -2 | x | x
Cc1ccc(C(=O)COC(=O)CCC(=O)Nc2cc(Cl)ccc2Cl)cc1[N+](=O)[O-] | 52* | 33 | -12 | -13 | 36* | 10
O=C(CN(C(=O)c1csnn1)c1cccc(Cl)c1)NC1CCCCC1 | 8 | -20 | -1 | 2 | x | x
O=C1/C(=C/c2ccccc2)Nc2ccccc21 | 36* | 4 | -7 | -6 | -25 | -10
O=S(=O)(Nc1cccc2ncccc12)c1cccs1 | 47* | 21 | -10 | -10 | -196 | -13
O=C(CCN1C(=O)S/C(=C\c2ccccc2)C1=O)NC1CCS(=O)(=O)C1 (stereo not given) | 14 | 11 | -3 | 4 | x | x
CCn1cc(S(=O)(=O)Nc2cccnc2)cn1 | 37* | 7 | -7 | -10 | 41* | -12
Cc1ccc2nc(NC(=O)Cc3cccs3)sc2c1 | -16 | -24 | 3 | 1 | x | x
COc1ccc(CNC(=O)CCc2ccc(S(=O)(=O)N3CCCCCC3)cc2)cc1OC | 10 | -11 | -2 | 5 | x | x
CCN1CCN(C2=C(NS(=O)(=O)c3ccc(NC(C)=O)cc3)C(=O)c3ccccc3C2=O)CC1 | 3 | 1 | 0 | 0 | x | x
O=C(CN1C(=O)C2C3CCC(C3)C2C1=O)OCC(=O)c1cccc([N+](=O)[O-])c1 (stereo not given) | 85* | 35* | -13 | -14 | -179 | -27
Cc1ccc(NCN2C(=O)C(=O)c3ccccc32)nc1 | 70* | -13 | -14 | -5 | 59* | 17
COc1cccc([C@@H]2Oc3ccc(OC)cc3C(=O)[C@H]2O)c1 | 35* | 4 | -6 | -3 | 19 | 9
Cc1ccc(C(=O)COC(=O)CN2C(=O)C3CC=CCC3C2=O)cc1[N+](=O)[O-] (stereo not given) | 50* | 1 | -9 | -4 | 48* | 20
O=C(N=C1SC2CS(=O)(=O)CC2N1c1ccccc1)c1cccc([N+](=O)[O-])c1 (stereo not given) | 13 | -10 | -3 | 4 | x | x
O=C(NC(=S)Nc1ccccc1O)c1cncc(Br)c1 | 41* | 10 | -8 | -4 | -99 | -32
CCCN(CCC)C(=O)CSc1nc2n[nH]c(C)c2c(=N)n1-c1ccc(OCC)cc1 | 1 | -9 | 0 | 3 | x | x
CN(CCCNC(=O)CSc1cc(=O)n(C)c2cc(Cl)ccc12)Cc1ccccc1 | 14 | 9 | -3 | 3 | x | x
CN(C)c1nc(=NCc2ccco2)ss1 | 66* | 22 | -13 | -6 | -72 | -49
O=C(NC(=S)Nc1ccccc1C(=O)O)c1cncc(Br)c1 | 13 | -7 | -3 | 2 | x | x
CCOC(=O)[C@H]1[C@H]2COc3ccc(OC)cc3[C@@H]2N2C(=O)CN(CC3CCCO3)C(=O)[C@@]12C (stereo not given in full) | 8 | 16 | -1 | 1 | x | x
Cc1ccnc(NC(=O)c2ccccc2[N+](=O)[O-])c1 | 2 | 10 | 0 | 8 | x | x
O=C(CCN1C(=O)C2C3CC(C(Br)C3Br)C2C1=O)OCC(=O)c1cccc([N+](=O)[O-])c1 (stereo not given) | 21* | 18 | -3 | 1 | 38* | 15

High-throughput results as filed in PubChem.
